Data as given in paper PMC5540273 (PLoS ONE, 2017).

Legend:
Conditions in all cases: concentration: 1 μM, replicates: in singlicate; n = 1
SNARK = tested on: T1, SNARK
T1 construct: gene NUAK2

SNRK = tested on: SNRK
SRC = tested on: SRC
SRMS = tested on: SRMS
SRPK1 = tested on: SRPK1
SRPK2 = tested on: SRPK2
SRPK3 = tested on: SRPK3
STK16 = tested on: STK16
STK33 = tested on: STK33
STK35 = tested on: STK35
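Note: KINOMEscan kinase panel screen.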

Row | SMILES | %Inh (SNARK) | %Inh (SNRK) | %Inh (SRC) | %Inh (SRMS) | %Inh (SRPK1) | %Inh (SRPK2) | %Inh (SRPK3) | %Inh (STK16) | %Inh (STK33) | %Inh (STK35)
1 | Cc1ccc(S(=O)(=O)Nc2ccc(Nc3nccc(Nc4cccc5[nH]ncc45)n3)cc2)cc1 [GSK581271] | 0% | 0% | 64% | 0% | 51% | 5% | 9% | 43% | 0% | 55%
2 | CSc1cccc2c(-c3ccncn3)c(-c3ccc(F)cc3)nn12 [GW514786] | 0% | 0% | 1% | 0% | 0% | 0% | 100% | 3% | 0% | 0%
3 | NCCCC(NC(=O)c1cc(Br)c(-c2ccnc3[nH]ccc23)s1)c1ccccc1.O=C(O)C(F)(F)F.O=C(O)C(F)(F)F (centres unmarked) [GSK1287544] | 88% | 6% | 0% | 0% | 70% | 12% | 57% | 60% | 91.5% | 0%
4 | Cn1cc(-c2[nH]c3cc(NC(=O)[C@H](N)C4CCCCC4)cc4c3c2C=NNC4=O)cn1 | 97.9% | 1% | 98.3% | 75% | 99% | 77% | 82% | 66% | 37% | 53%
5 | CN1CCN(Cc2cccc(-c3ccc4c(Nc5ccc(Oc6ccccc6)cc5)ccnc4c3)c2)CC1 [GW578342] | 0% | 0% | 34% | 97.1% | 69% | 20% | 0% | 2% | 13% | 70%
6 | O=C(NC1CCN(c2ccnc(Nc3ccc(F)cc3)n2)C1)c1cc2ccccc2s1 (centres unmarked) [GSK1379716] | 0% | 0% | 1% | 0% | 31% | 37% | 4% | 15% | 0% | 6%
7 | O=C(Nc1cccc(-c2nn3ccccc3c2-c2ccnc(Nc3cccc(F)c3)n2)c1)c1c(F)ccc(F)c1Cl [GSK357952] | 4% | 17% | 45% | 28% | 45% | 0% | 0% | 0% | 10% | 27%
8 | COc1ccc(Nc2nccc(NCCNC(=O)c3cc4ccccc4s3)n2)cc1 [GSK1379896] | 0% | 2% | 9% | 0% | 32% | 0% | 3% | 13% | 0% | 0%
9 | Fc1ccc(-c2ncn(C3CCNCC3)c2-c2ccnc(Oc3ccc(-c4ccccc4)cc3)n2)cc1 [SB-245391] | 16% | 23% | 11% | 3% | 5% | 0% | 5% | 14% | 21% | 0%
10 | O=c1[nH]cc(-c2ccc(N3CCOCC3)cc2)c2sc(-c3cn[nH]c3)cc12 [GSK2276055] | 15% | 0% | 0% | 8% | 17% | 0% | 0% | 35% | 0% | 0%
11 | COc1cc2c(cc1OCCN1CCNCC1)ncc1c3ccc(C#N)cc3[nH]c21 | 94.6% | 12% | 0% | 19% | 36% | 0% | 42% | 9% | 19% | 0%
12 | O=C(O)C(F)(F)F.O=C(O)C(F)(F)F.O=c1[nH]ccc2nc(N[C@@H]3CCCNC3)nc(Nc3ccc(S(=O)(=O)N4CCOCC4)cc3)c12 [GSK2177277] | 99.6% | 72% | 96.7% | 0% | 100% | 65% | 95.2% | 99.3% | 98.6% | 98%
13 | Clc1ccc(-c2nn3ncccc3c2-c2ccnc(Nc3ccc4c(c3)OCCO4)n2)cc1 [GW829116] | 0% | 0% | 44% | 13% | 0% | 0% | 0% | 32% | 0% | 0%
14 | Cc1cccc(Nc2nc(N[C@H]3CCNC3)ncc2C(N)=O)c1.Cl [GSK2197149] | 34% | 0% | 85% | 0% | 72% | 0% | 76% | 12% | 40% | 1%
15 | O=C(Nc1cccc(-c2nn3ncccc3c2-c2ccnc(Nc3ccccc3)n2)c1)c1c(F)cccc1F [GSK198271] | 32% | 45% | 62% | 94.9% | 32% | 0% | 0% | 7% | 0% | 79%
16 | c1ccc(-c2cnc3nccnn23)cc1 [AH20685] | 0% | 0% | 0% | 0% | 20% | 0% | 0% | 0% | 0% | 0%

Row | SMILES | %Inh (SNARK) | %Inh (SNRK) | %Inh (SRC) | %Inh (SRMS) | %Inh (SRPK1) | %Inh (SRPK2) | %Inh (SRPK3) | %Inh (STK16) | %Inh (STK33) | %Inh (STK35)
17 | COc1ccc(-c2coc3ccc(-c4nnc(SCc5ccc(OC)c(C(F)(F)F)c5)o4)cc23)cc1 | 35% | 21% | 4% | 0% | 8% | 0% | 0% | 17% | 7% | 0%
18 | CC(C)c1nc(-c2cccc(NS(=O)(=O)c3c(F)cccc3F)c2F)c(-c2ccnc(Nc3ccc(N4CCOCC4)nc3)n2)s1 [GSK2008607] | 29% | 0% | 100% | 99.5% | 38% | 0% | 0% | 46% | 83% | 36%
19 | c1ccc(Oc2ccc(Nc3ccnc4cc(-c5ccc(CNCCN6CCOCC6)o5)ccc34)cc2)nc1 [GW567145] | 6% | 0% | 22% | 87% | 0% | 58% | 0% | 2% | 21% | 48%
20 | Cc1cccc(NC(=O)Nc2ccc(Oc3ncnc4ccn(C)c34)cc2)c1 | 0% | 0% | 0% | 0% | 11% | 0% | 0% | 0% | 0% | 0%
21 | Cl.c1ccc(-c2ccc3c(Nc4ccc5[nH]ccc5c4)ccnc3c2)nc1 [GW440138] | 4% | 0% | 60% | 0% | 38% | 22% | 0% | 0% | 0% | 0%
22 | CC(=O)N1CCN(c2ccc(Nc3nccc(-c4sc(C(C)C)nc4-c4cccc(NS(=O)(=O)c5cccc(Cl)c5)c4)n3)cn2)CC1 [GSK1660437] | 17% | 0% | 85% | 98.3% | 44% | 0% | 44% | 0% | 34% | 0%
23 | Cl.Cl.NCC(NCc1ccc(-c2ccnc3[nH]ccc23)s1)c1ccccc1 (centres unmarked) [GSK1321565] | 93.5% | 0% | 0% | 0% | 68% | 83% | 77% | 49% | 76% | 0%
24 | O=C(Nc1cccc(-c2nn3ccccc3c2-c2ccnc(Nc3cccc(C(F)(F)F)c3)n2)c1)c1c(F)cccc1F [GSK292658] | 9% | 15% | 15% | 22% | 12% | 0% | 17% | 0% | 4% | 20%
25 | CCCCc1nn2ncccc2c1-c1ccnc(Nc2ccc(N3CCN(C)CC3)cc2)n1 [GW684941] | 90.2% | 0% | 98.8% | 0% | 63% | 6% | 26% | 86% | 39% | 0%
26 | COc1cccc(-c2ccc3c(NC(=O)C4CC4)n[nH]c3n2)c1 [SB-710903] | 0% | 0% | 0% | 0% | 10% | 50% | 0% | 26% | 0% | 0%
27 | CNC(=O)c1ccccc1Nc1nc(Nc2ccc(N3CCOCC3)cc2)ncc1Cl.Cl [GSK1576028] | 99.2% | 0% | 100% | 67% | 98.1% | 35% | 78% | 99.2% | 98.6% | 50%
28 | COc1ccc(CNC(=O)NC2CCN(c3ccnc(Nc4ccc(F)cc4)n3)CC2)cc1 [GSK1379788] | 0% | 0% | 0% | 0% | 0% | 11% | 0% | 9% | 0% | 0%
29 | Cl.c1ccc(-c2ccc3c(Nc4ccc5[nH]ncc5c4)ccnc3c2)nc1 [GW440137] | 20% | 0% | 33% | 0% | 31% | 0% | 0% | 30% | 0% | 0%
30 | COc1cc(Nc2nccc(N3CCC(NC(=O)Nc4cccc(C(C)=O)c4)C3)n2)cc(OC)c1OC (centres unmarked) [GSK1379753] | 21% | 0% | 10% | 0% | 50% | 0% | 0% | 83% | 0% | 0%
31 | Nc1ncc(-c2cccnc2)c2scc(-c3ccc4c(c3)CCN4C(=O)Cc3ccccc3)c12 [GSK683281] | 4% | 1% | 37% | 8% | 32% | 0% | 28% | 4% | 20% | 0%
32 | Nc1ncc(-c2ccc3nccc(-c4ccncc4)c3c2)cc1S(=O)(=O)N1CCOCC1 [GSK1627798] | 8% | 0% | 0% | 0% | 0% | 0% | 4% | 22% | 0% | 0%
